Bioassay records from PubChem BioAssay.
Rows were chosen to be rich in hits. Some 10% of all compounds tested hit in one or more screens of this group.
PLK1 PBD block – blocks phosphopeptide binding to human PLK1 polo-box domain | Plk1 PBD binding of FITC phosphopeptide, fluorescence polarization | Potency, µM, inactives show max response, negative = inhibition, most hits filed as inhibitors | 360,000 compounds, 2.8% hits | AID 720504; also: potency is read from the fitted curve at half-maximal effect; series mostly up to about 57 µM; nearly all actives have a fitted effect of over 65% in size
G9a inh – blocks human histone lysine methyltransferase G9a; 350,000 compounds, 8.8% hits; Q96KQ7; AID 504332; G9a H3K9 monomethylation, AlphaScreen, 2 h; Potency, µM (doses to about 102 µM), for inactives: top-dose activity, negative = inhibition, hits mostly inhibitors; also: potency is read from the fitted curve at half-maximal effect; nearly all actives have a fitted effect of over 75% in size
Target sequence (Q96KQ7 913-1193 limits assumed): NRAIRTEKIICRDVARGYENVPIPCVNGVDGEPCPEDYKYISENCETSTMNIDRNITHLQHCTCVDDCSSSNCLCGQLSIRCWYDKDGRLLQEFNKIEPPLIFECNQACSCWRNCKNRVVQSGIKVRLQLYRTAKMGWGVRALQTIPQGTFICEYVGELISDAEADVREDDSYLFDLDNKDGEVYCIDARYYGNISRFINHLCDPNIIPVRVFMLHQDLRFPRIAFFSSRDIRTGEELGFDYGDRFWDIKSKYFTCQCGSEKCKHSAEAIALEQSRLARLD
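Chemiluminescent proximity detection of H3K9 monomethylation, read after 10 min bead incubation in the dark. Reaction: 20 nM G9a, 500 nM biotin-H3K9 peptide, 20 uM SAM cofactor, 2 h, room temperature, following 15 min enzyme-compound preincubation.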
Mm-Cpn inhibitor – M. maripaludis TRiC chaperonin inhibition. purified Mm-Cpn ATPase, ADP Transcreener TR-FRET. 330,000 compounds, 0.031% hits. Potency, µM (series often up to 76.9 µM), inactives show at the top dose activity, negative = inhibition, hits mostly inhibitors. AID 504842; also: potency is read from the fitted curve at half-maximal effect; nearly all actives have a fitted effect of over 80% in size
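25 nM Mm-CPN + cpd, 10 min 37°C; + 10 uM ATP, 30 min 37°C; buffer 30 mM Tris pH 7.4, 100 mM KCl, 5 mM MgCl2, 1 mM DTT; Transcreener ADP HTRF detection 30 min RT.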
VDR inhibitor – vitamin D3 receptor (human) inhibition; 400,000 compounds, 0.93% hits; Potency, µM, for the others: max response, negative = inhibition, hits mostly inhibitors; VDR-SRC2-3 peptide fluorescence polarization, 2 h; also: potency is read from the fitted curve at half-maximal effect
Target sequence (P11473 whole entry, looked up): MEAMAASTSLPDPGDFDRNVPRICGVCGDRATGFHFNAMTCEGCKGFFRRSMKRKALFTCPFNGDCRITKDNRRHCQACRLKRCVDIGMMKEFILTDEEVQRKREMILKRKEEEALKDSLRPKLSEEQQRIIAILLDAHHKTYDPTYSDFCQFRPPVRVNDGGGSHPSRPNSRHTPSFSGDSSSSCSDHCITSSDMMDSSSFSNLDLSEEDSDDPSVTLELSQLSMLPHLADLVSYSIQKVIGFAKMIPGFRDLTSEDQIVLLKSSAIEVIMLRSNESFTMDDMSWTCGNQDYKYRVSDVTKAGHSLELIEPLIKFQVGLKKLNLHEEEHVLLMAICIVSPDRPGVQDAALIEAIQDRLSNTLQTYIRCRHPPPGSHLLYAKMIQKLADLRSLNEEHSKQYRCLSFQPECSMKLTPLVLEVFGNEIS
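Signal is fluorescence polarization, reporting how far test compounds block the interaction of VDR with the SRC2-3 coregulator peptide after a 2 h room-temperature incubation.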
Sfp PPTase inh – blocks B. subtilis Sfp PPTase activity; Q9F4F7; Biochemical Sfp PPTase activity, qHTS; Potency, µM, without a hit: largest response in the series, negative = inhibition, usual class: inhibitors; 310,000 compounds, 3.5% hits;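 also: the enzyme is Sfp with the accession as filed and its product quenches rhodamine fluorescence; potency is read from the fitted curve at half-maximal effect; 0% = enzyme reaction without inhibitor and -100% = no enzyme wells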
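Fluorescence-quenching assay with 15 nM Sfp, 5 uM rhodamine-CoA and 12.5 uM BHQ-2-labelled ybbR peptide in pH 7.6 Hepes/MgCl2 buffer. Enzyme was pre-incubated with compound for 15 min at room temperature. Rate was taken from the 30-min fluorescence change (525/598 nm).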
CCT chaperon mod – modulators of cytosolic chaperonin (CCT/TRiC) activity | purified chaperonin ATPase assay, HTRF ADP detection, 30 min | activity change, % (test concentration not listed), hits read low | 360,000 compounds, 0.3% hits; in the data active = activity change below about -30%
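We incubate TRiC, 40 or 20 nM final, with library compounds at 76 uM and 10 uM ATP for 30 min at 37 °C. ADP formed is detected with Transcreener HTRF reagents after 30 min at room temperature.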
* marks the source's active call; other numbers are inactive results; [ ] = another dose, or the depositor's remark. Unless noted, calls follow the shape of the dose curve; as a rule, active = well fitted curve in the direction sought with a large enough effect; inconclusive = small, poorly fitted or top-dose-only effect, or another doubt; inactive = no such curve, though single readings can be large; an effect the other way counts as inactive or inconclusive. Unless noted, % is scaled to controls: 0 for no effect and ±100 for the full control effect.

How did CCOc1ccc(-n2c(CCC(=O)O)ccc2-c2ccc(Br)cc2)cc1 do in these assays?
G9a inh: 10µM*; VDR inhibitor: 10%

What do the screens show for `c1ccc(Nc2nc(-c3ccccc3)nc3ccccc23)cc1`?
PLK1 PBD block: 0%; G9a inh: 0%[0.501 µM]; Mm-Cpn inhibitor: -2%; VDR inhibitor: -12%; Sfp PPTase inh: 11%; CCT chaperon mod: 0

What do the screens show for `CC(=O)Nc1ccc(S(=O)(=O)NC2=C(N3CCN(C)CC3)C(=O)c3ccccc3C2=O)cc1`?
PLK1 PBD block: -9%; G9a inh: 50µM*; Mm-Cpn inhibitor: -4%; VDR inhibitor: 6%; Sfp PPTase inh: -10%; CCT chaperon mod: 0

Results for COCc1nnc(NC(=O)CS(=O)(=O)c2ccc(C)cc2)s1 ?
PLK1 PBD block: -11%; G9a inh: 50µM*; Mm-Cpn inhibitor: 2%; VDR inhibitor: 10%; Sfp PPTase inh: -15%; CCT chaperon mod: 0

How did O=C(/C=C/c1cccs1)c1cc(Cl)ccc1O do in these assays?
PLK1 PBD block: -3%; G9a inh: 40µM*; Mm-Cpn inhibitor: -7%; VDR inhibitor: inconclusive; Sfp PPTase inh: -3%; CCT chaperon mod: -3

What do the screens show for `COc1ccc(N(CC(=O)Nc2cccc(C(C)=O)c2)S(=O)(=O)c2ccccc2)c(OC)c1`?
G9a inh: 3.2µM*; VDR inhibitor: 5%

How did CCOC1=C2[C@@H](CN(S(=O)(=O)c3ccc(C)cc3)[C@H]2c2ccccc2Cl)[C@H]2C(=O)NC(=O)[C@H]2C1 do in these assays?
PLK1 PBD block: -7%; CCT chaperon mod: -1

How did Cc1c(C)n(Cc2ccccc2)c2ccc(C(=O)NCCCN3CCOCC3)cc12 do in these assays?
PLK1 PBD block: -7%; G9a inh: 50µM*; Mm-Cpn inhibitor: -1%; VDR inhibitor: -4%; Sfp PPTase inh: -19%; CCT chaperon mod: 0

How did Cc1ccccc1-c1nc(CS(=O)CC(=O)NCCc2ccc(Cl)cc2)c(C)o1 (stereo not drawn) do in these assays?
PLK1 PBD block: 19µM*; G9a inh: 6%; Mm-Cpn inhibitor: 0%; VDR inhibitor: -14%; Sfp PPTase inh: -7%; CCT chaperon mod: -1

How did CN(CC(=O)NCCCc1ccccc1)Cc1ccc(Br)cc1 do in these assays?
PLK1 PBD block: 5%; G9a inh: 10µM*; Mm-Cpn inhibitor: 1%; VDR inhibitor: -14%; Sfp PPTase inh: -24%; CCT chaperon mod: 2

How did c1ccc(-c2cn3nc4c(nc3n2)CCCC4)cc1 do in these assays?
PLK1 PBD block: -21%; G9a inh: 50µM*; Mm-Cpn inhibitor: -1%; VDR inhibitor: -4%; Sfp PPTase inh: 79µM*; CCT chaperon mod: -5

How did O=C(CN1CCN(c2ncc(C(F)(F)F)cc2Cl)CC1)N1CCN(c2ncc(C(F)(F)F)cc2Cl)CC1 do in these assays?
PLK1 PBD block: -7%; G9a inh: 50µM*; Mm-Cpn inhibitor: 0%; VDR inhibitor: -24%; Sfp PPTase inh: 13%; CCT chaperon mod: -4

How did S=C(Nc1ccc(Br)cc1Cl)N1CCCC1 do in these assays?
PLK1 PBD block: 0%; G9a inh: 16%; Mm-Cpn inhibitor: -3%; VDR inhibitor: 3%; Sfp PPTase inh: 10%; CCT chaperon mod: 0

What do the screens show for `Cc1cccc(C)c1Nc1c(-c2ccccn2)nc2c(C)cccn12`?
G9a inh: -38%[59 µM]; VDR inhibitor: 3%

What do the screens show for `O=C(Nc1ccccc1)c1ccc[nH]1`?
PLK1 PBD block: 19µM*; G9a inh: 5%[59 µM]; Mm-Cpn inhibitor: -1%; VDR inhibitor: inconclusive; Sfp PPTase inh: 20%; CCT chaperon mod: 0

Results for O=C(CSc1nnc(NC(=O)C2CC(=O)N(c3ccccc3)C2)s1)NCc1ccco1 (stereo not drawn) ?
PLK1 PBD block: -27%; G9a inh: inconclusive; Mm-Cpn inhibitor: -3%; VDR inhibitor: -13%; Sfp PPTase inh: -21%; CCT chaperon mod: 0

What do the screens show for `Cc1ccc(-c2noc(COc3ccc(Br)c(C)c3)n2)cc1`?
G9a inh: 47%[59 µM]; VDR inhibitor: -24%

How did COc1ccccc1N1CCN(CC(=O)Nc2c(C)n(C)n(-c3ccccc3)c2=O)CC1 do in these assays?
PLK1 PBD block: -8%; G9a inh: 1.4µM*; Mm-Cpn inhibitor: -4%; VDR inhibitor: -22%; Sfp PPTase inh: inconclusive; CCT chaperon mod: 2

Results for Nc1nc2n(n1)C(c1ccc(F)cc1)CC(c1ccc(F)cc1)N2 (stereo not drawn) ?
PLK1 PBD block: -1%; G9a inh: -7%; Mm-Cpn inhibitor: 0%; VDR inhibitor: 4%; Sfp PPTase inh: 1%; CCT chaperon mod: 1

How did CC=CCn1c(SCc2ccccc2)nc2c1c(=O)[nH]c(=O)n2C do in these assays?
PLK1 PBD block: 27µM*; CCT chaperon mod: 0

What do the screens show for `C/C(=N/NS(=O)(=O)c1ccc(Cl)cc1)c1cccc(NC(=O)c2ccc(Cl)cc2Cl)c1`?
PLK1 PBD block: 19µM*; G9a inh: 54%[59 µM]; Mm-Cpn inhibitor: -1%; VDR inhibitor: -4%; Sfp PPTase inh: 36%; CCT chaperon mod: 2

What do the screens show for `COc1ccc(-n2c(-c3cnccn3)n[nH]c2=S)cc1`?
PLK1 PBD block: -6%; G9a inh: 5µM*; Mm-Cpn inhibitor: 0%; VDR inhibitor: -9%; Sfp PPTase inh: 50µM*; CCT chaperon mod: -9

How did CCCN1Cc2cccc(C(=O)Nc3cc(C)cc(C)c3)c2C1=O do in these assays?
G9a inh: -26%[59 µM]; VDR inhibitor: 5%

How did Cc1cc(Br)ccc1NC(=O)c1sc2nc3n(c(=O)c2c1C)CCCC3 do in these assays?
G9a inh: 13µM*; VDR inhibitor: 2%

What do the screens show for `CCn1c(CNC(=O)c2ccc(OC)cc2)nnc1SCC(=O)Nc1cccc(C)c1C`?
G9a inh: 2%[59 µM]; VDR inhibitor: -1%

Results for O=C(NCCCN1CCN(c2ccc(F)cc2)CC1)c1cnn(-c2ccc(F)cc2)c1-n1cccc1 ?
G9a inh: inconclusive; VDR inhibitor: 9%
